Assay outcomes (PubChem)
The sample as a whole holds a higher share of hits than the screen did.
Pf Dd2 growth: blocks in vitro growth of P. falciparum Dd2; P. falciparum Dd2 growth, SYBR Green, 72 h; Potency, µM (top dose mostly 28.9 µM), actives largely listed as inhibitors; 120,000 tested, 4.3% active; AID 1347417; active = well fitted inhibition curve with a large enough effect; also: nearly all actives have a fitted effect of over 65% in size
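Readout: SYBR Green fluorescence, 485 nm excitation, 535 nm emission, after ~16 h lysis at 37C. Before that, Dd2-infected red cells (2.5% hematocrit) grew 72 h with compound, 29 uM top final concentration.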
Numbers stand for hits; i = inactive; [ ] = another dose, or the depositor's remark.

SMILES	Pf Dd2 growth
Cc1ccc(-n2nc3n(c2=O)CCN(C(=O)N(C)C)C3)cc1	i
COc1ccc(-c2cc([C@H]3CN4CC[C@H]3C[C@@H]4CNS(=O)(=O)c3ccccc3)n(C)n2)cc1	i
O=C(NCC1CN(C(=O)c2cccc(Cl)c2)CC12CN(c1ccccc1)C2)C1CC1 (centres undefined)	i
O=C1CC(c2ccccc2)N(C(=O)c2ccsc2)CCCCCN1 (centres undefined)	i
Cc1cccc(N2CCN(S(=O)(=O)c3cc(Br)cc4c3N(C(=O)C3CC3)CC4)CC2C)c1 (centres undefined)	11µM
CCCn1nccc1C(=O)NCc1cccnc1-n1cnc2ccccc21	i
Cc1ccc(S(=O)(=O)NC[C@H]2C[C@@H]3CCN2C[C@@H]3c2cc(-c3ccccc3Br)nc(C)n2)cc1	i
O=C1NCCCCCCN(Cc2ccncc2)[C@@H]2CN(C3CCOCC3)CC[C@@H]12	i
CCSCCn1nc(CC2CCNCC2)n(CC)c1=O	i
COc1cc(/C=C(\C#N)c2nc3ccc(C)cc3[nH]2)ccc1OCc1ccc(C)cc1	2.8µM
COC(=O)c1ccc(NC(=O)C(C)Sc2nc(=O)cc(N)n2CCc2ccccc2)cc1 (centres undefined)	11µM
CN1CCN(C(=O)N2Cc3ccccc3OC3(CCN([S+](C)(=O)[O-])CC3)C2)CC1	i
N#Cc1cccnc1N1CC2CCC(C1)N2CC(F)(F)F	i
C=C[C@H]1CN2CC[C@H]1C[C@@H]2CNC(=O)c1ccc2c(c1)OCO2	i
COc1ccc(NC(=O)Cn2c(-c3ccc(F)cc3)nc(C)cc2=O)c(OC)c1	i
O=C(CC(c1ccc(Cl)cc1)c1c[nH]c2ccc([N+](=O)[O-])cc12)N1CCOCC1 (centres undefined)	i
CN(C)Cc1ccccc1-c1ccc2n(c1=O)C[C@H]1C[C@@H]2CN(C(=O)c2cnccn2)C1	i
Cc1cc(F)ccc1NC(=O)c1ccc2nc(Cc3ccccc3)oc2c1	i
CC(=O)c1cccc(Nc2c3c(nc4nc(-c5cccs5)nn24)CCCC3)c1	11µM
CCc1ccc(C(=O)c2cn(CC(=O)Nc3cc(OC)ccc3OC)c3ccc(C)cc3c2=O)cc1	10µM
COc1ccc(C)cc1NC(=O)Cn1c(-c2ccc(Cl)cc2)nc(C)cc1=O	i
Cc1nc(-c2ccc(N(C)C)cc2)cc([C@H]2CN3CC[C@H]2C[C@@H]3COC(=O)NC(C)C)n1	i
Cc1noc(C)c1CN1CCCCC1c1cccnc1 (centres undefined)	i
COc1ccc(C(=O)NC(C(=O)NC(C)C)C2CCN(C(=O)c3ccccc3C)CC2)cc1 (centres undefined)	i
CCC(=O)Oc1ccc(/C=C(\C#N)c2nc3ccccc3[nH]2)cc1OC	i
SMILES	Pf Dd2 growth
O=C(CC(c1ccc(F)cc1)c1cn(Cc2ccccc2)c2ccc([N+](=O)[O-])cc12)N1CCOCC1 (centres undefined)	0.18µM
NC(=O)c1ccccc1NC(=O)CN1c2ccccc2S(=O)(=O)c2ccccc21	10µM
CN1CCc2[nH]cnc2C12CCN(C(=O)CN1C(=O)CNC1=O)CC2	i
C[C@H]1[C@@H]2[C@@H](O)C([C@H](C)C(=O)N3CCCC3)CC[C@@]2(C)CC[C@@H]1NC(=O)Cc1ccccc1 (some centres undefined)	i
CC(C)(C)OC(=O)N1CCC(c2c(C(=O)NCCCN3CCc4ccccc4C3)cnn2-c2ccccc2)CC1	8.9µM
O=C1CC(c2ccccc2)N(S(=O)(=O)c2cccs2)CCCCCN1 (centres undefined)	i
CCCCN(CCCC)C1=C(C(=O)c2ccccc2)N(CC)S(=O)(=O)c2ccccc21	i
CS(=O)(=O)N1CC[C@@H]2C(=O)NCCCCCCN(Cc3ccncc3)[C@@H]2C1	i
COC(=O)c1ccc(NC(=O)CSc2nc3c(c(=O)n(C)c(=O)n3C)n2Cc2ccccc2)cc1	i
CCC(C)S(=O)(=O)c1oc(-c2cccs2)nc1S(=O)(=O)c1ccccc1 (centres undefined)	13µM
CC(C)(C)OC(=O)N1CCC(c2c(C(=O)NCc3ccco3)cnn2-c2ccccc2)CC1	10µM
COCC[C@]1(O)CCN(C(=O)CCc2ccccc2Cl)C[C@H]1C	i
CCCCN(CCCC)S(=O)(=O)c1ccc2oc(C(=O)NCc3ccc(C)cc3)c(C)c2c1	8.91µM
CCn1ncc(CN2CCn3c(nnc3[C@@H]3C[C@@H](O)CN3Cc3cccnc3)C2)c1C	i
COc1ccc([C@@H]2CN(C(=O)CCn3nccc3C)C[C@H]2N(C)C)cc1	i
O=C(Nc1ccc(F)cc1)c1csc2c1CCCCC2	i
CCn1cc(S(=O)(=O)NCC2Cn3cccc3C(=O)N2Cc2ccccc2)cn1 (centres undefined)	i
O=C(c1ccccc1Cl)N1CCC2(CC1)CC(O)CCO2 (centres undefined)	i
COC[C@@H]1CN(C(=O)COc2ccccc2)C[C@H]1c1nc(C)no1	i
COc1ccccc1NC(=O)Cn1c(C)ccc(NS(=O)(=O)c2ccccc2)c1=O	1.41µM
O=C1NC2(CCN(Cc3ccccc3C(F)(F)F)C2)OCc2ccccc21 (centres undefined)	i
Cc1ccc(C(=O)NC[C@H]2C[C@@H]3CCN2C[C@@H]3c2cc(-c3cccs3)nc(C)n2)cc1	7.1µM
CC(C)CNC(=O)C1CC(=O)N(c2n[nH]c3cc(Br)ccc23)C1 (centres undefined)	i
N#Cc1ccc(CN2CCC3(C2)C(=O)Nc2ccccc23)cc1 (centres undefined)	i
COc1ccccc1N1CCN(C(=O)[C@H]2O[C@H](CCN3CCN(c4ccccc4)CC3)CC[C@@H]2O)CC1	i
SMILES	Pf Dd2 growth
Cn1nc(-c2ccc3ccccc3c2)cc1[C@H]1CN2CC[C@H]1C[C@@H]2CNC(=O)Nc1ccccc1	i
COc1ccc(CC(=O)NCCc2csc(-c3cccc(C)c3)n2)cc1	12.6µM
COc1ccc(CN2CCCC(CNC(=O)NC(C)C)C2)cc1O (centres undefined)	i
O=c1ccc(-c2cc(-c3cccc4cn[nH]c34)cn3cncc23)c[nH]1	i
Cc1nn(C)c(C)c1C(=O)N1C[C@@H](CO)[C@H](c2ccccn2)C1	i
CCOC(=O)c1csc(NC(=O)Cn2nc3c(cc2=O)CCCC3)n1	i
COCc1nc(C2CCCN(C(=O)Cc3ccc(C)cc3)C2)no1 (centres undefined)	i
COc1ccc(C2C(C(=O)Nc3ccccc3)=C(C)Nc3nc(SCC(=O)c4ccc(C)cc4)nn32)cc1 (centres undefined)	i
Cc1cccc(OCC2(CNC(=O)c3cccc(F)c3)C[C@@H](O)[C@@H](O)C2)n1 (some centres undefined)	i
CC(=O)c1ccc(NC(=O)c2ccc(-c3nc(CSc4ccccc4)c(C)o3)cc2)cc1	i
COc1ccc(NC(=O)c2ccc(-c3nc(CSc4ccccc4)c(C)o3)cc2)cc1OC	i
CC(C)NC(=O)CN1C(=O)C(c2ccccc2)=NC12CCCCC2	i
O=C1NC(=NC2CCCC2)C2(CCCN([S+](=O)([O-])c3ccccc3)C2)N1c1cc(F)cc(F)c1 (centres undefined)	i
Cc1ccc(Nc2c(-c3cccnc3)nc3ccc(C)cn23)cc1	i
O[C@@H]1CC(CNC2CCC2)(COc2cccnc2)C[C@@H]1O (some centres undefined)	i
Cc1nc2c(c(-c3ccc(O)cc3)n1)CN(C(=O)c1ccccc1F)CC2	i
CN(Cc1ccc(F)cc1)C(=O)NC1CCCC1	i
COc1ccc(F)c(CN2CCCC(O)(CN3CCN(CCO)CC3)C2=O)c1 (centres undefined)	i
O=C(c1ccc(C(F)(F)F)cc1)N1CCC2(C1)C(=NC1CCCCC1)NC(=O)N2c1cc(F)cc(F)c1 (centres undefined)	8.9µM
Cc1ccc(CN2CCCN(S(C)(=O)=O)C(c3ccccc3)CC(=O)NCC2)s1 (centres undefined)	i
CCC(=O)Nc1ccc2nc(SCc3ccccc3)sc2c1	i
Cc1ccc(C2Cn3nnc(C(=O)N4CCC(C(=O)NCCN5CCCC5)CC4)c3CO2)cc1 (centres undefined)	i
CCN1CCN(CCCNC(=O)c2cnn(-c3ccccc3)c2C2CCN(C(=O)OC(C)(C)C)CC2)CC1	i
